{
  "source": "paper PMC5540273",
  "about": "(PLoS ONE, 2017);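 further: KINOMEscan kinase panel screen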",
  "data": [
    {"system": "T1, DRAK2", "T1 construct": "gene STK17B", "conditions": "concentration: 1 μM, replicates: in singlicate; n = 1", "units": {"%Inh": "%"}, "values": [
      {"molecule": "CCc1ccc(-c2ccc3c(c2)-c2nn(C)cc2S(=O)(=O)N3C)cc1", "%Inh": 0},
      {"molecule": "Nc1n[nH]c2ncc(-c3ccccc3)cc12", "note": "[SB-517081]", "%Inh": 0},
      {"molecule": "Cc1nc(N(C)[C@H]2CN(C(=O)CC#N)CC[C@H]2C)c2cc[nH]c2n1", "%Inh": 0},
      {"molecule": "COc1ccc(-c2coc3ccc(-c4nnc(SCc5cccc(C#N)c5)o4)cc23)cc1", "%Inh": 7},
      {"molecule": "CCC(=O)c1c(-c2ccccc2)c2cc(Cl)ccc2c(=O)n1Cc1cc(S(C)(=O)=O)n(CCC(C)(C)O)n1", "%Inh": 2},
      {"molecule": "COc1cc2ncn(-c3cc(OCc4ccncc4)c(C(N)=O)s3)c2cc1OC", "note": "[GSK336313]", "%Inh": 0},
      {"molecule": "Nc1nccc2scc(-c3ccc4c(c3)CCN4C(=O)Cc3ccccc3)c12", "note": "[GSK2576924]", "%Inh": 0},
      {"molecule": "COC(=O)c1c(-c2ccccc2)c2cc(Br)ccc2c(=O)n1Cc1ccc(S(C)(=O)=O)cc1", "%Inh": 0},
      {"molecule": "CCCC(=O)Nc1n[nH]c2ncc(-c3cccc4ccccc34)cc12", "note": "[SB-642057]", "%Inh": 0},
      {"molecule": "O=C1NC(=O)C(c2ccccc2)=C1Nc1cccc(O)c1", "note": "[SB-390534]", "%Inh": 0},
      {"molecule": "Cc1nn2c(=O)cc(N3CCOCC3)nc2n1Cc1cccc(Cl)c1Cl", "note": "[GSK2342769]", "%Inh": 0},
      {"molecule": "C[C@@H]1CC[C@H](C(=O)NC2CCCCC2)CN1c1cc(-c2ccc3c(N)n[nH]c3c2)nc(N)n1", "note": "[GSK2291363]", "%Inh": 0},
      {"molecule": "Nc1ncnc2c1ncn2-c1cccc2ccccc12", "note": "[SKF-97184]", "%Inh": 0},
      {"molecule": "COc1cc2ncn(-c3cc(OCc4ccncc4Br)c(C(N)=O)s3)c2cc1OC", "note": "[GW854278]", "%Inh": 5},
      {"molecule": "COc1cc2ncn(-c3cc(OCCCc4ccccc4)c(C(N)=O)s3)c2cc1OC", "note": "[GSK205189]", "%Inh": 0},
      {"molecule": "O=C(Nc1n[nH]c2nc(-c3ccccc3)c(Cl)cc12)C1CC1", "note": "[SB-734909]", "%Inh": 0},
      {"molecule": "COc1ccc(-c2cc3c(C)nc(N)nc3n([C@H]3CC[C@H](OCCO)CC3)c2=O)cn1", "%Inh": 14},
      {"molecule": "CCC(=O)c1c(-c2ccccc2)c2cc(Cl)ccc2c(=O)n1Cc1ccc(C(=O)O)cc1", "%Inh": 2},
      {"molecule": "Cc1nnc(-c2ccc(C)c(-c3ccc(C(=O)O)cc3)c2)o1", "note": "[GW608005]", "%Inh": 1},
      {"molecule": "Cc1ccccc1COc1cc(-n2cnc3cc(Cl)ccc32)sc1C(N)=O", "note": "[GW813349]", "%Inh": 1},
      {"molecule": "Cc1ccc(Oc2ccc(Nc3ncnc4cc[nH]c34)cc2C)cn1", "%Inh": 0},
      {"molecule": "CCCNC(=O)Nc1ccc(Oc2ncnc3ccn(C)c23)cc1", "%Inh": 12},
      {"molecule": "COc1cc(Nc2nccc(N3CCC(NC(=O)C4COc5ccccc5O4)C3)n2)cc(OC)c1OC", "note": "(centres unmarked) [GSK1379761]", "%Inh": 0},
      {"molecule": "COc1cc2ncn(-c3cc(OCc4ccc(S(C)(=O)=O)cc4)c(C(N)=O)s3)c2cc1OC", "note": "[GW869979]", "%Inh": 23},
      {"molecule": "COc1cc(Nc2ccnc3ccc(C(F)(F)F)cc23)cc(OC)c1OC", "note": "[GW577382]", "%Inh": 0},
      {"molecule": "O=C(Nc1n[nH]c2cc(-c3ccccc3F)ccc12)C1CC1", "note": "[SB-733371]", "%Inh": 0},
      {"molecule": "COC(=O)c1c(-c2ccccc2)c2cc(C)ccc2c(=O)n1Cc1ccccc1", "%Inh": 0},
      {"molecule": "FC(F)(F)c1ccc(-c2ncn(CCCN3CCOCC3)c2-c2ccncc2)cc1", "note": "[SB-217780]", "%Inh": 6},
      {"molecule": "Cl.NS(=O)(=O)c1cccc(Nc2cc(-c3ccc(F)cc3)n[nH]2)c1", "note": "[GW824645]", "%Inh": 0},
      {"molecule": "COc1cccc(C2=C(N(C)c3ccccc3)C(=O)NC2=O)c1", "note": "[SB-334865]", "%Inh": 0},
      {"molecule": "Cn1c(=O)c(F)c(Nc2ccc(I)cc2F)c2c(=O)n(OC[C@H](O)CO)cnc21", "%Inh": 10},
      {"molecule": "Fc1cccc(CSc2nnc(-c3ccc4c(c3)CCO4)o2)c1", "%Inh": 18},
      {"molecule": "Nc1ncnc2c1ncn2-c1cccc(F)c1", "note": "[SKF-97560]", "%Inh": 0},
      {"molecule": "COc1cc(OC)cc(-c2cc3cnc(N)nc3nc2NC(=O)NC(C)(C)C)c1", "%Inh": 0},
      {"molecule": "CCc1nc(-c2cccc(C)c2)c(-c2ccncc2)s1", "%Inh": 0},
      {"molecule": "COc1ccc(Nc2nccc(N3CCC(NS(=O)(=O)c4ccc(NC(C)=O)cc4)C3)n2)cc1", "note": "(centres unmarked) [GSK1379729]", "%Inh": 4},
      {"molecule": "COc1ccc(-n2cnc3c(N)ncnc32)cc1", "note": "[SKF-97236]", "%Inh": 0}
    ]},
    {"system": "DYRK1A", "conditions": "concentration: 1 μM, replicates: in singlicate; n = 1", "units": {"%Inh": "%"}, "values": [
      {"molecule": "CCc1ccc(-c2ccc3c(c2)-c2nn(C)cc2S(=O)(=O)N3C)cc1", "%Inh": 0},
      {"molecule": "Nc1n[nH]c2ncc(-c3ccccc3)cc12", "note": "[SB-517081]", "%Inh": 17},
      {"molecule": "Cc1nc(N(C)[C@H]2CN(C(=O)CC#N)CC[C@H]2C)c2cc[nH]c2n1", "%Inh": 0},
      {"molecule": "COc1ccc(-c2coc3ccc(-c4nnc(SCc5cccc(C#N)c5)o4)cc23)cc1", "%Inh": 5},
      {"molecule": "CCC(=O)c1c(-c2ccccc2)c2cc(Cl)ccc2c(=O)n1Cc1cc(S(C)(=O)=O)n(CCC(C)(C)O)n1", "%Inh": 27},
      {"molecule": "COc1cc2ncn(-c3cc(OCc4ccncc4)c(C(N)=O)s3)c2cc1OC", "note": "[GSK336313]", "%Inh": 13},
      {"molecule": "Nc1nccc2scc(-c3ccc4c(c3)CCN4C(=O)Cc3ccccc3)c12", "note": "[GSK2576924]", "%Inh": 0},
      {"molecule": "COC(=O)c1c(-c2ccccc2)c2cc(Br)ccc2c(=O)n1Cc1ccc(S(C)(=O)=O)cc1", "%Inh": 20},
      {"molecule": "CCCC(=O)Nc1n[nH]c2ncc(-c3cccc4ccccc34)cc12", "note": "[SB-642057]", "%Inh": 30},
      {"molecule": "O=C1NC(=O)C(c2ccccc2)=C1Nc1cccc(O)c1", "note": "[SB-390534]", "%Inh": 25},
      {"molecule": "Cc1nn2c(=O)cc(N3CCOCC3)nc2n1Cc1cccc(Cl)c1Cl", "note": "[GSK2342769]", "%Inh": 26},
      {"molecule": "C[C@@H]1CC[C@H](C(=O)NC2CCCCC2)CN1c1cc(-c2ccc3c(N)n[nH]c3c2)nc(N)n1", "note": "[GSK2291363]", "%Inh": 23},
      {"molecule": "Nc1ncnc2c1ncn2-c1cccc2ccccc12", "note": "[SKF-97184]", "%Inh": 0},
      {"molecule": "COc1cc2ncn(-c3cc(OCc4ccncc4Br)c(C(N)=O)s3)c2cc1OC", "note": "[GW854278]", "%Inh": 3},
      {"molecule": "COc1cc2ncn(-c3cc(OCCCc4ccccc4)c(C(N)=O)s3)c2cc1OC", "note": "[GSK205189]", "%Inh": 7},
      {"molecule": "O=C(Nc1n[nH]c2nc(-c3ccccc3)c(Cl)cc12)C1CC1", "note": "[SB-734909]", "%Inh": 10},
      {"molecule": "COc1ccc(-c2cc3c(C)nc(N)nc3n([C@H]3CC[C@H](OCCO)CC3)c2=O)cn1", "%Inh": 0},
      {"molecule": "CCC(=O)c1c(-c2ccccc2)c2cc(Cl)ccc2c(=O)n1Cc1ccc(C(=O)O)cc1", "%Inh": 0},
      {"molecule": "Cc1nnc(-c2ccc(C)c(-c3ccc(C(=O)O)cc3)c2)o1", "note": "[GW608005]", "%Inh": 20},
      {"molecule": "Cc1ccccc1COc1cc(-n2cnc3cc(Cl)ccc32)sc1C(N)=O", "note": "[GW813349]", "%Inh": 15},
      {"molecule": "Cc1ccc(Oc2ccc(Nc3ncnc4cc[nH]c34)cc2C)cn1", "%Inh": 0},
      {"molecule": "CCCNC(=O)Nc1ccc(Oc2ncnc3ccn(C)c23)cc1", "%Inh": 16},
      {"molecule": "COc1cc(Nc2nccc(N3CCC(NC(=O)C4COc5ccccc5O4)C3)n2)cc(OC)c1OC", "note": "(centres unmarked) [GSK1379761]", "%Inh": 0},
      {"molecule": "COc1cc2ncn(-c3cc(OCc4ccc(S(C)(=O)=O)cc4)c(C(N)=O)s3)c2cc1OC", "note": "[GW869979]", "%Inh": 22},
      {"molecule": "COc1cc(Nc2ccnc3ccc(C(F)(F)F)cc23)cc(OC)c1OC", "note": "[GW577382]", "%Inh": 4},
      {"molecule": "O=C(Nc1n[nH]c2cc(-c3ccccc3F)ccc12)C1CC1", "note": "[SB-733371]", "%Inh": 4},
      {"molecule": "COC(=O)c1c(-c2ccccc2)c2cc(C)ccc2c(=O)n1Cc1ccccc1", "%Inh": 0},
      {"molecule": "FC(F)(F)c1ccc(-c2ncn(CCCN3CCOCC3)c2-c2ccncc2)cc1", "note": "[SB-217780]", "%Inh": 6},
      {"molecule": "Cl.NS(=O)(=O)c1cccc(Nc2cc(-c3ccc(F)cc3)n[nH]2)c1", "note": "[GW824645]", "%Inh": 0},
      {"molecule": "COc1cccc(C2=C(N(C)c3ccccc3)C(=O)NC2=O)c1", "note": "[SB-334865]", "%Inh": 4},
      {"molecule": "Cn1c(=O)c(F)c(Nc2ccc(I)cc2F)c2c(=O)n(OC[C@H](O)CO)cnc21", "%Inh": 0},
      {"molecule": "Fc1cccc(CSc2nnc(-c3ccc4c(c3)CCO4)o2)c1", "%Inh": 62},
      {"molecule": "Nc1ncnc2c1ncn2-c1cccc(F)c1", "note": "[SKF-97560]", "%Inh": 25},
      {"molecule": "COc1cc(OC)cc(-c2cc3cnc(N)nc3nc2NC(=O)NC(C)(C)C)c1", "%Inh": 0},
      {"molecule": "CCc1nc(-c2cccc(C)c2)c(-c2ccncc2)s1", "%Inh": 0},
      {"molecule": "COc1ccc(Nc2nccc(N3CCC(NS(=O)(=O)c4ccc(NC(C)=O)cc4)C3)n2)cc1", "note": "(centres unmarked) [GSK1379729]", "%Inh": 8},
      {"molecule": "COc1ccc(-n2cnc3c(N)ncnc32)cc1", "note": "[SKF-97236]", "%Inh": 1}
    ]}
  ]
}
